Records with an inconclusive call do not appear. Calls of active or inactive are those of the source. How the source made its calls: active means hit-call score of the fitted dose curve at least 0.9, where 1 is the maximum; inconclusive means response in the unintended direction; inactive means score below 0.9.

Chain of rat SKCa (Non-Selective), Kcnn1 (gene 54261) (P70606 whole entry, looked up): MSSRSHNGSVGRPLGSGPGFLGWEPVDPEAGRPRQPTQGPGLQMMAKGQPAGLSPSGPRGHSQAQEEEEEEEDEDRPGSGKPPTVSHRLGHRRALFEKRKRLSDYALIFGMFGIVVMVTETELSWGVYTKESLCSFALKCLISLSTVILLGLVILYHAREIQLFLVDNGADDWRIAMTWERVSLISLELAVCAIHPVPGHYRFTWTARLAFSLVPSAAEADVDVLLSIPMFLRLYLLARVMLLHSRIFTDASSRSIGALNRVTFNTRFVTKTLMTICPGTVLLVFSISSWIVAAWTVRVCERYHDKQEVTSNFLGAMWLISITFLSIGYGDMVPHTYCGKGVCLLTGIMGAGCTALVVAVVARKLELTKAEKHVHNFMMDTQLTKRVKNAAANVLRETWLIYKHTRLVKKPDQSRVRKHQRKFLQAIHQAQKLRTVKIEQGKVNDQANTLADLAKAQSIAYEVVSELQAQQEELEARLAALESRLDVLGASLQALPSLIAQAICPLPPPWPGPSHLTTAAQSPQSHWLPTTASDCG

The target of the test is rat SKCa (Non-Selective), Kcnn1 (gene 54261) (UniProt P70606). Description: ERF_FR_IC_rKCNN1: Eurofins (ERF) Potassium Ion Channel [125I] Apamin Binding LeadHunter Assay for rat SKCa (Non-Selective). How it is done:
ERF_FR_IC_rKCNN1 is a biochemical, single-readout assay that uses extracted gene-proteins in a cell-free assay. Measurements were taken 1 hour after chemical dosing in a 96-well plate. See SKCa (Non-Selective) Rat Potassium Ion Channel [125I] Apamin Binding Assay, Cerep.ERF_FR_IC_rKCNN1 is an assay component calculated from the ERF_FR_IC_rKCNN1 assay. It is designed to measure radioligand binding using a type of binding reporter as detected by scintillation counting with radiometry technology.Data from the assay component ERF_FR_IC_rKCNN1 was analyzed at the assay endpoint, ERF_FR_IC_rKCNN1, in the positive analysis fitting direction relative to DMSO as the negative control and baseline of activity. Using a type of binding reporter, loss-of-signal activity can be used to understand changes in binding as they relate to gene Kcnn1. To generalize the intended target to other relatable targets, this assay endpoint is annotated to the ion channel intended target family, where the subfamily is voltage gated (Potassium).
This assay measures binding of [125I]apamin to small conductance calcium-activated potassium channel sites [SKCa]. […] Membranes are filtered and washed 3 times and the filters are counted to determine [125I]apamin specifically bound. […]
`CCCCC[C@H](O)CC(=O)CCc1ccc(O)c(OC)c1`: the call was inactive.

These data come from PubChem BioAssay AID2284174 (EPA ToxCast).
